LDHA block: qHTS assay for inhibitors of human lactate dehydrogenase; purified LDHA, NADH/diaphorase-resazurin fluorescence; hits give low values; hit rate 0.15% among 480,000; L-lactate dehydrogenase A chain (Homo sapiens), P00338; activity change, % (values are at about 110 or 230 µM); AID 1347041, 2019; in the data active = activity change below about -30%; inconclusive = mostly about -25% to -30%;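 note: plate controls were DMSO wells for no effect and wells without enzyme for full effect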
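Enzyme activity of human lactate dehydrogenase 5 (2 nM; 0.06 mM NADH, 0.2 mM pyruvate, 5 min, RT) is measured via a resazurin/diaphorase fluorescence readout of residual NADH.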
GLP-1R agonist: qHTS of GLP-1 Receptor Agonists; Potency, µM (top dose mostly 45.6 µM), for the others: top-dose activation, actives largely listed as activators; hit rate 0.007% among 380,000; Glucagon-like peptide 1 receptor (Homo sapiens), P43220; AID 624172, 2012; HEK293 GLP-1R CRE-luciferase, luminescence, 4-6 h; cells express a hypersensitive GLP-1R form; note: potency is the fitted concentration of half-maximal effect; % of control where 0% means no effect
ClpP mod: qHTS Assay for Activators of ClpP; purified B. subtilis ClpP, FRET peptide cleavage, 20 min; Potency, µM (series often up to 57.5 µM), without a hit: at the top dose activity change, negative = active; hit rate 1.9% among 340,000; active = well fitted falling curve with a large enough effect; inconclusive = small, poorly fitted or top-dose-only effect; inactive = no such curve, though single readings can be large or run the other way; note: potency is the fitted concentration of half-maximal effect; the source files actives as falling curves though it sought activators and does not explain the sign; nearly all actives have a fitted effect of over 65% in size
Target sequence (P80244 whole entry, looked up): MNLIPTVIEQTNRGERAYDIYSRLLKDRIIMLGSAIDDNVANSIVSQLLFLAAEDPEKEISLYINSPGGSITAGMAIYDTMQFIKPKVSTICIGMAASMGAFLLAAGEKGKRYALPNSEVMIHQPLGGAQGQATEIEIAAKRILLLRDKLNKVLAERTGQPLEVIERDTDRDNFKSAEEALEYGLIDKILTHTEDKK
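Purified B. subtilis ClpP, 10 microg/mL final in Tris/HCl pH8 with KCl, BSA, glycerol and Tween-20, cleaved an Abz/nitrotyrosine-quenched decapeptide. Fluorescence (ex 320, em 430) was read at 0 and 20 min at room temperature. Delta was normalized to 5.8 microM ADEP and DMSO/no-enzyme controls.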
HEK293 tox: qHTS of GLP-1 Receptor Inverse Agonists: Cytotox Screen | HEK293 cAMP-luciferase reporter cells, luminescence, 24 h | Potency, µM (titrated, usually from 38.3 µM), without a hit: top-dose activity change, negative = inhibition, most hits filed as inhibitors | hit rate 0.13% among 410,000 | AID 624418, 2012;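 note: loss of luciferase light is scored as toxicity; potency is the fitted concentration of half-maximal effect; % is set by controls: 0 for no effect and ±100 for the full control effect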
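Here, cytotoxicity is scored as loss of luminescence. The MLSMR collection was tested on cells seeded in medium containing 10% Nu serum, with a 24 hr compound exposure preceded by 12 hours of culture.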
p53 reactivation: qHTS assay for re-activators of p53 using a Luc reporter | hit rate 0.063% among 320,000 | AID 504706, 2011 | H1299 p53-A138V BP100-luciferase reporter, luminescence, 24 h | Potency, µM (highest dose often 92.2 µM), for the others: at the top dose activity change, positive = activation, actives largely listed as activators; note: potency is the fitted concentration of half-maximal effect; % of control where 0% means no effect; nearly all actives have a fitted effect of over 45% in size
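H1299 (p53-null), stable ts p53-A138V + BP100-Luc; 1000 cells/well, Opti-MEM/10% FBS; cpd 4 pt, 1:5; 24 h, 37 deg C, 5% CO2; detection reagent 10 min RT; luminescence.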
GLP-1R inv ag: qHTS of GLP-1 Receptor Inverse Agonists (Inhibition Mode); Glucagon-like peptide 1 receptor (Homo sapiens), P43220; HEK293 GLP-1R CRE-luciferase, luminescence, 24 h; GLP-1R form is constitutively active; Potency, µM (top dose mostly 38.3 µM), inactives show at the top dose activity change, negative = inhibition, hits mostly inhibitors; hit rate 1.6% among 410,000; note: potency is the fitted concentration of half-maximal effect; % is set by controls: 0 for no effect and ±100 for the full control effect; nearly all actives have a fitted effect of over 55% in size
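Inverse agonism was detected as reduced cAMP-driven luciferase luminescence after 24 h compound treatment. The cells were HEK293 clones expressing constitutively active human GLP-1R with the reporter. Reporter-only and GPR119 cell lines served as counterscreen controls.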
ClpP inh valid: qHTS Assay for Activators of ClpP: Hit Validation of Inhibitors | purified B. subtilis ClpP, FRET-FV substrate cleavage, 20 min | shares compounds with ClpP mod | hit rate 40% among 470 | Potency, µM (series often up to 57.5 µM), inactives show at the highest dose activity change, negative = inhibition, usual class: inhibitors | AID 743245, 2014; note: potency is the fitted concentration of half-maximal effect; % is set by controls: 0 for no effect and ±100 for the full control effect; nearly all actives have a fitted effect of over 70% in size
Numbers without * were called inactive; u = inconclusive; x = not tested or not shown; [ ] = remark or other dose. Only some compounds are listed: those with a hit (about 2.9% of all), similar ones and a draw of the others. Unless noted, calls come from the whole dose curve; as a rule, active = well fitted curve in the direction sought with a large enough effect; inconclusive = small, poorly fitted or top-dose-only effect, or another doubt; inactive = no such curve, though single readings can be large; an effect the other way counts as inactive or inconclusive.

SMILES | LDHA block | GLP-1R agonist | ClpP mod | HEK293 tox | p53 reactivation | GLP-1R inv ag | ClpP inh valid
COc1ccccc1C(=O)NCCn1cc(SCC(=O)Nc2nnc(C)s2)c2ccccc21 | 1 | 1% | 1% | -10% | -7% | 0% | x
Cc1ccc2nc(-c3ccc(C)o3)c(Nc3ccc(Cl)cc3)n2c1 | 3 | x | 14µM* | x | x | x | x
Fc1cccc(Cl)c1Cn1nnc2c(NCc3ccccn3)ncnc21 | -10 | 15% | 0% | 19% | -6% | u | x
COc1cccc2sc(N(Cc3cccnc3)C(=O)C3CCCCC3)nc12 | 5 | x | -4% | -2% | x | u | x
CCCNC(=O)c1ccc(C2SCC(=O)N2Cc2ccccc2)cc1 (configuration not stated) | -5 | -4% | 2.5µM* | 3% | -8% | 0% | -1%
COc1ccc(CC(=O)N2CCC(Nc3nc4ccccc4n3Cc3ccc(F)cc3)CC2)cc1 | 2 | -8% | 2% | -17% | -1% | 8.9µM* | x
Cc1ccc2[nH]c(=O)c(CN(Cc3ccc4c(c3)OCO4)Cc3nnnn3C3CCCC3)cc2c1 | 16 | -2% | 81% | 5% | x | 10% | -19%
CCOC(=O)c1[nH]c2ccccc2c1NC(=O)c1cc(OCC)c(OCC)c(OCC)c1 | 2 | 0% | 45% | -2% | x | -8% | 12%
CCOC(=O)c1cc(-c2cccc(C(F)(F)F)c2)nc2nc(SC)[nH]c(=O)c12 | -4 | u | 0% | 11% | 2% | 17% | x
O=C(/C=C/c1ccccc1)C1CC1 | 9 | x | x | x | x | x | x
Cc1ccc(NC(=O)COC(=O)COc2ccc3ccc(=O)oc3c2)cc1[N+](=O)[O-] | 0 | -7% | 104% | -4% | -2% | 12% | 19µM*
COc1ccc2c(c1)c1ncn(CCN3CCNCC3)c(=O)c1n2C | 8 | 15% | 2.2µM* | 11% | -3% | -1% | 19µM*
Cc1cccnc1NC(=O)c1ccc(S(=O)(=O)N2CCCCC2)cc1 | -4 | -13% | 3.5µM* | -1% | -8% | 5% | 0%
CCN1CCCC1CNCC(=O)Nc1ccc(OC(F)(F)F)cc1 (configuration not stated) | u | 6% | x | 3% | 1% | -27% | x
C=CCC[C@H](Cc1ccc(F)cc1)C(=O)O[C@H](CNC(=O)[C@@H](CC=C)CC(=O)N(CCO)Cc1ccccc1)c1ccccc1 | 5 | -2% | 1% | u | 4% | u | x
CC1CCN(CCNC2CCCC2)CC1 | 9 | x | x | x | x | x | x
Cc1nnc(NC(=O)c2oc3c(ccc4ccccc43)c2C)s1 | 0 | 3% | 8.9µM* | 15% | 9% | 17% | 31µM*
Cc1cc(N2CCOCC2)nc2ccc(NC(=O)CCC(=O)N3CCCCC3)cc12 | 20 | -1% | 7.1µM* | 2% | 63% | u | 24µM*
Cc1cccc(NC(=O)c2cc(=O)[nH]c3ccccc23)c1 | -13 | 9% | -8% | -11% | -1% | 6% | x
O=C(Cc1cccs1)Nc1ccc(-c2nnc(-c3ccccc3)o2)cc1 | -3 | -7% | 8.9µM* | 1% | x | 0% | 12µM*
COc1ccc(-c2ccc(N(C)C)cc2)cc1[C@H]1[C@H]2C=CC[C@@H](C)[C@@H]2C(=O)N1Cc1ccccc1 | 0 | 0% | 2.2µM* | 0% | 13% | -15% | 34µM*

Screening results (PubChem BioAssay)
